The term inhibition denotes the percentage by which the read-out fell short of the control.

Each structure is given as a SMILES string. A number with no mark means an inactive call. No rule for the calls is given here.

Chain of Pantothenate synthetase (Mycobacterium tuberculosis (strain ATCC 25618 / H37Rv)) (P9WIL5 whole entry, looked up): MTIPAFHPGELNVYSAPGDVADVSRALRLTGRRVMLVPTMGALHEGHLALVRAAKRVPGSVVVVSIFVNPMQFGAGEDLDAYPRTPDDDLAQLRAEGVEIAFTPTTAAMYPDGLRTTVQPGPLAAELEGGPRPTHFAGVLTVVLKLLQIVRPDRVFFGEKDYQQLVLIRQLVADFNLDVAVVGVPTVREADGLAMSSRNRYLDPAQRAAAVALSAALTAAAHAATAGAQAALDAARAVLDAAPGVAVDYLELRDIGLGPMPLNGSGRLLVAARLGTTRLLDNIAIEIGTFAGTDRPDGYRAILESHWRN

The assay addresses Pantothenate synthetase (Mycobacterium tuberculosis (strain ATCC 25618 / H37Rv)) (UniProt P9WIL5). Nature of the assay: Recombinant Mtb pantothenate synthetase (PanC) inhibitors, coupled enzyme, confirmatory (AID 375).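 Also: 0% = full reaction with vehicle and 100% = no enzyme background.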 Particulars: coupled enzyme assay; at 10 µM, stronger effect = higher value.
As for `COc1cc(C(=O)N2CCN(C(=O)CC(C)C)CC2)cc(OC)c1OC`, the inhibition is 0%. Then `CCOc1ccc2[nH]c(=O)c(CN(Cc3nnnn3CCc3ccccc3)CC3CCCO3)cc2c1` (stereo not given), with 0%. Then `CC(=O)N(C)C1(c2nnnn2CCOC(=O)Nc2ccc(Cl)cc2)CCCCC1`, with 0%; and `O=C(NCC1CCCCN1)c1cc(OCC(F)(F)F)ccc1OCC(F)(F)F` (stereo not given), with 3%. Then `O=C(O)C1CC=CCC1C(=O)NCc1ccccc1` (stereo not given), with 1%; and `Cc1cc(C)n(CCCNC(=O)c2ccc3c(c2)NC(=O)CS3)n1`, with 0%; and `COCc1[nH]nc2c1C(c1cc(OC)c(O)c(OC)c1)C(C#N)=C(N)O2` (stereo not given), with 0%.

Regarding `Cc1cc(NC(=O)COC(=O)c2cccc(S(=O)(=O)N3CCOCC3)c2)no1`, the inhibition was 1%. As for `O=C(NC1CCCC1)C(c1cccs1)N(C(=O)c1ccno1)c1ccccc1` (stereo not given), the inhibition is 9%.

`O=C(CSc1nnc(Cc2cc(=O)[nH]c(=O)[nH]2)n1-c1ccccc1)NCC1CCCO1` (stereo not given): the inhibition was 0%. Under `COc1ccc(-c2nc(CSCC(=O)N3CCN(c4cccc(C)c4)C(C)C3)c(C)o2)cc1OC` (stereo not given) stands 0%; under `O=C(c1ccccc1Br)N1CCN(c2ccccc2)CC1`, 8%. Under `OC1C[N+]2(CCCCC2)C1` stands 0%; under `COc1cccc(-c2nc(CS(=O)(=O)CC(=O)N3CCc4ccccc4C3)c(C)o2)c1`, 4%.

With `c1ccc2c(SCc3cn4cccnc4n3)ncnc2c1`, the inhibition was 2%. Then `COc1cccc(S(=O)(=O)Nc2cccnc2)c1`, with 10%; and `Nc1scc(-c2ccncc2)c1Cl`, with 7%. Then `O=C(Nc1ccc(N2CCOCC2)c(Cl)c1)c1ccc(Br)o1`, with 0%. Then `CC(C)(C)n1ncc2c(=O)n(CC(=O)c3ccccc3)cnc21`, with 0%; and `NS(=O)(=O)c1cc2c(cc1Cl)NC(CSCc1ccccc1)=NS2(=O)=O`, with 0%. Take `CC1(C)COCN1S(=O)(=O)c1ccc(C(=O)Nc2nnc(-c3ccc(Cl)s3)o2)cc1`: the inhibition was 4%. Under `CC1=Nn2c(nnc2-c2ccccn2)SC1` stands 7%.

On to `CCOC(=O)N1CCC(NC(=O)Cn2c3c(c(-c4ccccc4Cl)cc2=O)CCC3)CC1`, for which the inhibition is 0%. Then `CC(=O)c1c(OCC(=O)O)ccc2c(C)cc(=O)oc12`, with 0%; and `CCn1cnc2sc(C(=O)Nc3ccc4c(c3)OCO4)c(C)c2c1=O`, with 4%. Under `Cc1ccc(Cn2c(=N)c(C(=O)NCc3ccco3)cc3c(=O)n4ccccc4nc32)cc1` stands 1%; under `CCCCCOC(=O)CSc1nnc(-c2cc(OC)c(OC)c(OC)c2)o1`, 4%. As to `O=C(Nc1sccc1C(=O)NCc1ccco1)c1cccnc1`, the inhibition is 5%.

Turning to `O=C(Cn1nc(-c2ccc(Cl)cc2)ccc1=O)NCCCN1CCN(Cc2ccccc2)CC1`, the inhibition is 2%.

On to `Cc1cc(C(=O)NCc2cccnc2)no1`, for which the inhibition was 0%. Then `CCCCc1n[nH]c2c1C(=O)CC(C)(C)C2`, with 0%.

For `Cc1cccc(-n2ncc3c(N4CCC5(CC4)OCCO5)ncnc32)c1`, the inhibition was 7%. With `O=C(NCCO)c1scc2c1OCCO2`, the inhibition is 4%.

Take `CCOC(=O)Cc1cc(=O)n2[nH]c(C)c(-c3ccc(OC)cc3)c2n1`: the inhibition was 6%. Then `COc1ccc(C(=O)Nc2nc(C)c(C(=O)N(C)C)s2)cc1OC`, with 0%. Then `O=C(Nc1nc(-c2ccc(S(=O)(=O)N3CCCC3)cc2)cs1)C1COc2ccccc2O1` (stereo not given), with 0%; and `O=C(Cc1cccs1)Nc1ccccc1C(=O)O`, with 4%; and `CC(C)(C)c1ccc(C(O)CCCN2CCC(C(O)(c3ccccc3)c3ccccc3)CC2)cc1` (stereo not given), with 0%.

As for `N#Cc1c(N2CCCC2)nc(N)c2c(N)nc(N3CCCC3)cc12`, the inhibition was 0%. Under `CCc1ccc2c(CN(CC)Cc3nc4ccccc4c(=O)[nH]3)cc(=O)oc2c1` stands 0%.

The record behind these values is PubChem BioAssay.
